The list is not random: actives were taken first. Their share in the collection is about 1.8%.
KCNH2 3.1 inh – blocks the human KCNH2 3.1 channel isoform; U2OS KCNH2 3.1, thallium flux FluxOr; active compounds read low; 340,000 compounds, 0.95% hits; activity change, % (tested at about 1.8 µM);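 active = maximum activity change below -70%; inconclusive = maximum activity change from -70% to -50%; inactive = maximum activity change above -50%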;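 note: thallium influx rate constant from kinetic fluorescence after stimulation buffer; % is set by controls: 0 for no effect and ±100 for the full control effect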
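FluxOr-based Tl+ influx in U2OS cells transduced with KCNH2 3.1 virus; rate constants normalized to DMSO controls.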
KCNH2 WT inh – KCNH2 (human, wildtype) channel inhibition | Q12809 | U2OS, BacMam KCNH2, thallium flux FluxOr; active compounds read low | activity change, % at 1.84 µM | 340,000 compounds, 0.37% hits;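 active = maximum activity change below -70%; inconclusive = maximum activity change between -70% and -50%; inactive = maximum activity change above -50%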; note: % is set by controls: 0 for no effect and ±100 for the full control effect
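U2OS cells were transduced with wild-type KCNH2 virus (2.03 x 10^8 / mL) for 4 h at room temperature, then cultured overnight at 37 C. Thallium flux was read with FluxOr dye. Rate constants were normalized to DMSO controls.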
12-LOX inh – inhibitors of human 12S-lipoxygenase ALOX12; P18054; 580,000 compounds, 1.1% hits; Potency, µM (top dose mostly 108 µM), for inactives: at the top dose activity change, negative = inhibition, hits mostly inhibitors; purified 12hLO, xylenol orange hydroperoxide absorbance; AID 1671190; note: potency is the fitted concentration of half-maximal effect; % is set by controls: 0 for no effect and ±100 for the full control effect
Target sequence (P18054 whole entry, looked up): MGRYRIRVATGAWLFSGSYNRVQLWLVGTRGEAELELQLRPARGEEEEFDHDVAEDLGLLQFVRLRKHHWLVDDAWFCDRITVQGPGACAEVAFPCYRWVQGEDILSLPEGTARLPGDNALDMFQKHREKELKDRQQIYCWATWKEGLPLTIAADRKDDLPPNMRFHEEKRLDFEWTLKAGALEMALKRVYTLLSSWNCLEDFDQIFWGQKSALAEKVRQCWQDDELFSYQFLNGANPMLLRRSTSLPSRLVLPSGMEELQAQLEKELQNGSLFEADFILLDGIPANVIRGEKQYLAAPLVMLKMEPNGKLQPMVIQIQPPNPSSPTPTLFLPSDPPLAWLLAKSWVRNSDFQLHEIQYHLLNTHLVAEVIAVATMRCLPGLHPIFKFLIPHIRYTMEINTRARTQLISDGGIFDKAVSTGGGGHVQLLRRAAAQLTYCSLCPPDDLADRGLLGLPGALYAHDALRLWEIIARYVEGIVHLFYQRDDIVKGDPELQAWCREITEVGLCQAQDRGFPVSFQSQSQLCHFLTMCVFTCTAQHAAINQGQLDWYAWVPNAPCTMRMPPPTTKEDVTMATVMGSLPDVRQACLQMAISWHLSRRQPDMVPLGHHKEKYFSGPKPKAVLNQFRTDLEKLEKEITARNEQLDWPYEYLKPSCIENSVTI
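Purified human 12hLO (150 nM final) in 25 mM Hepes, 0.01% Triton X-100, pH 7.0 was preincubated 15 min at room temperature with compound. Then 40 uM arachidonic acid was added, 30 min. Hydroperoxide was read by Fe-XO absorbance ratio 573/405 nm.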
AT treatment – candidate therapy for ataxia-telangiectasia; F2112 A-T fibroblasts, KAP-1 phosphorylation AlphaLISA; neocarzinostatin DNA damage 30 min before lysis; Potency, µM (titrated, usually from 57.5 µM), for inactives: at the highest dose activation, most hits filed as activators; 320,000 compounds, 0.19% hits; AID 485349; note: potency is the fitted concentration of half-maximal effect; % of control where 0% means no effect; nearly all actives have a fitted effect of over 45% in size
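hTERT-immortalized A-T patient fibroblasts (F2112), 500 cells/well in OPTI-MEM, 1% FBS, got compounds for 60 min, then NCS for 30 min at 37C. Lysates were then assayed for phospho-KAP-1 by AlphaLISA (anti-pKAP1 donor, anti-KAP1 acceptor beads), 6 hr at 25C.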
Active calls of the source: *; [ ] = remark or other dose. Unless noted, calls come from the whole dose curve; as a rule, active = well fitted curve in the direction sought with a large enough effect; inconclusive = small, poorly fitted or top-dose-only effect, or another doubt; inactive = no such curve, though single readings can be large; an effect the other way counts as inactive or inconclusive.

O=S(=O)(c1ccccc1)N1N=C(c2cccs2)CC1c1ccc(F)cc1 (centres undefined) was read as KCNH2 3.1 inh 0.3, KCNH2 WT inh 5.3, 12-LOX inh 20.8% and AT treatment 5.2%.
Screening Cc1ccc(CNCc2ccc(-c3ccc(C(C)O)cc3)o2)cc1 (centres undefined) returned 12-LOX inh 31.9%.
Screening O=C(CSc1cccc[n+]1[O-])Nc1c(Br)cc([N+](=O)[O-])cc1Br returned KCNH2 3.1 inh -132.9*, KCNH2 WT inh -2.0, 12-LOX inh -15.5% and AT treatment 4.6%.
Screening Cc1ccc(C(=O)O/N=C\c2ccc(N3CCCCC3)c([N+](=O)[O-])c2)cc1 returned KCNH2 3.1 inh -77.2*, KCNH2 WT inh -13.6, 12-LOX inh -4.7% and AT treatment -12.0%.
For C#CCN(C)C(=O)[C@@H](C)C1CC[C@@]2(C)Cc3sc(NC(=O)C4CC4)nc3[C@@H](C)[C@@H]2[C@H]1O (some centres undefined) the results were 12-LOX inh 112µM*.
Screening CCOC(=O)C1(Cc2ccccc2C(F)(F)F)CCN(C(C)CCn2cccn2)CC1 (centres undefined) returned KCNH2 3.1 inh -84.8*, KCNH2 WT inh -15.4, 12-LOX inh inconclusive and AT treatment -5.5%.
Screening Cc1cc(-c2ccc(N=Cc3cccc(Cl)c3)c(C)c2)ccc1N=Cc1cccc(Cl)c1 returned 12-LOX inh -8.7%.
For CCOC(=O)N1CCN(Cc2nc3cc(NC(=O)c4ccccc4Cl)ccc3n2CC)CC1 the results were 12-LOX inh 7.1%.
Cc1ccc(S(=O)(=O)NN(Cc2ccccc2)Cc2ccccc2)cc1 was read as KCNH2 3.1 inh -1.8, KCNH2 WT inh 0.7 and 12-LOX inh 15.8µM*.
`CCOC(=O)/C(C#N)=C/c1cc(Cl)ccc1OCc1ccc(Cl)cc1Cl` gave 12-LOX inh -0.2%.
COc1ccccc1CCN1CNc2c(c(=O)[nH]c(=O)n2-c2ccccc2OC)C1 was read as 12-LOX inh 0.8%.
Screening OCCCNc1nc(-c2ccccc2)c2cc(Br)ccc2n1 returned KCNH2 3.1 inh 17.7, KCNH2 WT inh -1.8, 12-LOX inh inconclusive and AT treatment 39.8µM*.
Cc1ccc(C)c(S(=O)(=O)c2c[nH]c(=S)[nH]c2=O)c1 was read as KCNH2 3.1 inh -82.2*, KCNH2 WT inh -30.2, 12-LOX inh inconclusive and AT treatment -0.4%.
For Cc1ccc(NC(=O)CN2CCOCC2)c(Br)c1 the results were KCNH2 3.1 inh -9.2, KCNH2 WT inh -2.7, 12-LOX inh 9.7% and AT treatment 12.7%.
O=c1c(C(c2c(O)nc3n(c2=O)CCS3)c2cccc3ccccc23)c(O)nc2n1CCS2 was read as KCNH2 3.1 inh 9.7, KCNH2 WT inh -0.8, 12-LOX inh 31.6µM* and AT treatment -0.8%.
O=C(Nc1cccnc1)c1ccc(COc2ccccc2Cl)o1 was read as KCNH2 3.1 inh -2.2, KCNH2 WT inh -9.9, 12-LOX inh 2.6% and AT treatment 2.5%.
`Cc1ccc(C(c2nnnn2Cc2cccs2)N2CCN(Cc3ccc4c(c3)OCO4)CC2)cc1` (centres undefined) gave KCNH2 3.1 inh -95.1*, KCNH2 WT inh -109.8*, 12-LOX inh -0.8% and AT treatment -2.8%.
`CSc1ccc(CN2CCC(CO)(CN3CCCC3)CC2)cc1` gave 12-LOX inh 48.9%.
CC1(C)NC(=O)N(CC(O)CNC23CC4CC(CC(C4)C2)C3)C1=O (centres undefined) was read as KCNH2 3.1 inh 8.1, KCNH2 WT inh -99.9*, 12-LOX inh 28.2% and AT treatment -5.6%.
Screening O=C(Cn1c(NCCO)nc2ccccc21)c1ccc([N+](=O)[O-])cc1 returned KCNH2 3.1 inh -13.3, KCNH2 WT inh 29.2, 12-LOX inh 0.0% and AT treatment 0.7%.
COc1ccccc1Nc1nc(N)nc(CN2CCC(Cc3ccccc3)CC2)n1 was read as KCNH2 3.1 inh -104.0*, KCNH2 WT inh -155.2*, 12-LOX inh -0.5% and AT treatment -3.4%.
O=[N+]([O-])c1ccc2c(c1)C(O)n1ncnc1S2 (centres undefined) was read as KCNH2 3.1 inh -83.8*, KCNH2 WT inh -9.8, 12-LOX inh -4.8% and AT treatment -2.7%.
`Cc1cc(C)c2c(CN3CCC(C)CC3)cc(=O)oc2c1` gave KCNH2 3.1 inh -8.6, KCNH2 WT inh -1.1, 12-LOX inh 44.7µM* and AT treatment 1.3%.
Screening Cc1[nH]c2ccc(C(=O)O)cc2c1C returned KCNH2 3.1 inh 0.3, KCNH2 WT inh -2.1 and 12-LOX inh 2.3%.
For Cc1ccc(C)c(N2CCN(C(=S)Nc3ccc4nc(N5CCN(C)CC5)cc(C)c4c3)CC2)c1 the results were KCNH2 3.1 inh -89.5*, KCNH2 WT inh -114.6*, 12-LOX inh -25.3% and AT treatment -5.0%.
COC(=O)c1cc(NC(=O)c2cc(C)oc2C)cc(C(=O)OC)c1 was read as KCNH2 3.1 inh -14.3, KCNH2 WT inh -193.1*, 12-LOX inh -7.5% and AT treatment -2.5%.
`COc1ccccc1C1Nc2ccccc2NC2=C1C(=O)CC(C)(C)C2` (centres undefined) gave KCNH2 3.1 inh -193.9*, KCNH2 WT inh -129.1*, 12-LOX inh 42.4% and AT treatment 14.4%.
For CCCn1c(N)c(C(=O)CN(C)CC(=O)Nc2cc(C)ccc2C)c(=O)[nH]c1=O the results were KCNH2 3.1 inh -70.0*, KCNH2 WT inh -2.5, 12-LOX inh -14.2% and AT treatment 1.7%.
Screening Cc1ccc(NC(=O)CSc2nc3ccccc3c(=O)n2Cc2cccs2)cc1 returned KCNH2 3.1 inh -72.7*, KCNH2 WT inh 14.6, 12-LOX inh -13.1% and AT treatment 4.3%.
For O=C(CCCc1c[nH]c2ccccc12)NCC(=O)N1CCCCCCNC(=O)CC1c1ccccc1 (centres undefined) the results were 12-LOX inh 0.9%.
Screening CCc1ccc(NC(=O)CSc2nc3ccccc3c(=O)n2CCNC(C)=O)cc1 returned 12-LOX inh -12.8%.
`CCOc1ccc(CN2CCN(Cc3cccn3-c3ncccn3)CC2CCO)cc1` (centres undefined) gave KCNH2 3.1 inh -111.5*, KCNH2 WT inh inconclusive, 12-LOX inh 1.6% and AT treatment 5.5%.
Screening COc1ccc(C(=O)NC(C)CCc2ccccc2)cc1[N+](=O)[O-] (centres undefined) returned KCNH2 3.1 inh 3.5, KCNH2 WT inh -5.6, 12-LOX inh -0.8% and AT treatment 5.7%.
O=C(COc1ccc(Br)cc1)NC(=S)Nc1ccccc1N1CCOCC1 was read as KCNH2 3.1 inh -10.1, KCNH2 WT inh -5.6, 12-LOX inh inconclusive and AT treatment -2.6%.
Screening CCCCc1c(-c2ccccc2OC)ncn1Cc1ccccc1C returned 12-LOX inh 28.2µM*.
Screening COc1cc(C(=O)NC(=S)N2CCCCCC2)cc(OC)c1OC returned KCNH2 3.1 inh -2.8, KCNH2 WT inh -7.8, 12-LOX inh -9.3% and AT treatment 3.7%.
